Reference: PubChem BioAssay (Tox21)
Results filed as inconclusive are left out. Activity calls are given as the source filed them. Calls come from the whole dose curve.

What was measured:
[1] = molecular target: Acetylcholinesterase (Homo sapiens) (UniProt P22303); assay: Acetylcholinesterase (AChE) small molecule antagonists: colormetric cell-based qHTS assay (AID 1347395); note: nearly all actives have a fitted effect of over 30% in size
Summary of the method: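 SH-SY5Y cells, plated overnight at 37 C, were exposed to compounds for 30 min at 37 C and 5% CO2. Acetylthiocholine plus DTNB was then added, and thiocholine from endogenous AChE was quantified colorimetrically after 90 min at 37 C.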

[2] = molecular target: Acetylcholinesterase (Homo sapiens) (UniProt P22303); assay: Acetylcholinesterase (AChE) small molecule antagonists: enzyme-based qHTS assay (AID 1347397); conditions: Potency: AChE enzyme activity inhibition; outcome: AChE enzyme activity inhibition; note: nearly all actives have a fitted effect of over 55% in size
Summary of the method: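 In this quantitative HTS, compounds from the Tox21 10K collection were preincubated 30 min at ambient temperature with recombinant human AChE dispensed at 50 mU/mL. Hydrolysis of acetylthiocholine was then followed for 10 min by DTNB colour development.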

[3] = molecular target: Acetylcholinesterase (Homo sapiens) (UniProt P22303); assay: Acetylcholinesterase (AChE) small molecule antagonists: fluorescence cell-based qHTS assay (AID 1347398); conditions: Potency: AChE activity; outcome: AChE activity; note: nearly all actives have a fitted effect of over 50% in size
Summary of the method: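 Cells (SH-SY5Y) attached overnight, were dosed with compound or DMSO vehicle for 30 min at 37 C, and then incubated 40 min at room temperature with acetylthiocholine and Thiolite Green; green fluorescence indexed AChE activity.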

[4] = molecular target: Acetylcholinesterase (Homo sapiens) (UniProt P22303); assay: Acetylcholinesterase (AChE) small molecule antagonists: enzyme-based qHTS assay with human liver microsomes (AID 1347399); conditions: Potency: qHTS inhibition; outcome: qHTS inhibition; note: nearly all actives have a fitted effect of over 60% in size
Summary of the method: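 Recombinant human AChE (50 mU/mL in the enzyme mix) and human liver microsomes (0.25 mg/mL final) were preincubated with compound and NADPH (0.25 mg/mL final) for 30 min at 37 C. Acetylthiocholine/DTNB was then added; thiocholine was read colorimetrically after 10 min at room temperature.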
% is set by controls: 0 for no effect and ±100 for the full control effect.

Chain of Acetylcholinesterase (Homo sapiens) (P22303 whole entry, looked up): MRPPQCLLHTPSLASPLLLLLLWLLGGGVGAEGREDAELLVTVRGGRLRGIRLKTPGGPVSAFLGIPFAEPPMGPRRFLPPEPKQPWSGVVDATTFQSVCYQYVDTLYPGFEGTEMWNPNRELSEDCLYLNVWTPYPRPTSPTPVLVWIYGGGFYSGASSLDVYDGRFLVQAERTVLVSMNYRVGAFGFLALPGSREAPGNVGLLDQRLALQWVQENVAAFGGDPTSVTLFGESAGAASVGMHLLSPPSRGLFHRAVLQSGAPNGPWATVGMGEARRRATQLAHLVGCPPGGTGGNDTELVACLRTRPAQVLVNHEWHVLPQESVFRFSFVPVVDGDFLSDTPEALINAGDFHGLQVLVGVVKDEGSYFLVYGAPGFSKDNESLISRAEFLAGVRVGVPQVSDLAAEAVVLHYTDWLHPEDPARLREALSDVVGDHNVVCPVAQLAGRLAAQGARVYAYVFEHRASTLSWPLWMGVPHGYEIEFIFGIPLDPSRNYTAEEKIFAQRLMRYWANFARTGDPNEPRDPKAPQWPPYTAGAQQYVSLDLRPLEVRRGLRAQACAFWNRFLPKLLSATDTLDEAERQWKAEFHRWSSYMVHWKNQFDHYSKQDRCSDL

CCCCOC(=O)[C@@H](C)Oc1ccc(Oc2ccc(C(F)(F)F)cn2)cc1
inactive: Potency [1] | Potency [2] | Potency [3] | Potency [4]

CC/C=C\CC/C=C/CO
inactive: Potency [1] | Potency [2] | Potency [3] | Potency [4]

COc1ccc(S(=O)(=O)N2c3ccc(Cl)cc3[C@@](O)(c3ccccc3Cl)[C@H]2C(=O)N2CCC[C@@H]2C(N)=O)cc1OC
inactive: Potency [1] | Potency [2] | Potency [3] | Potency [4]

COCCCC/C(=N\OCCN)c1ccc(C(F)(F)F)cc1
inactive: Potency [1] | Potency [2] | Potency [3] | Potency [4]

COc1ccc(/C=C/c2cc(OC)cc(=O)o2)cc1
inactive: Potency [1] | Potency [2] | Potency [3] | Potency [4]

Nc1ccc(C(=O)OCCCOC(=O)c2ccc(N)cc2)cc1
inactive: Potency [1] | Potency [2] | Potency [3] | Potency [4]

COc1ccc(OC(=O)N(CC(=O)O)Cc2ccc(OCCc3nc(-c4ccccc4)oc3C)cc2)cc1
inactive: Potency [1] | Potency [2] | Potency [3] | Potency [4]

CCN1CCN(c2cc3c(cc2F)c(=O)c(C(=O)O)cn3C2CC2)CC1
inactive: Potency [1] | Potency [2] | Potency [3] | Potency [4]

CC(C)(C)OC(=O)N1C[C@@H](F)C[C@H]1C(=O)O
inactive: Potency [1] | Potency [2] | Potency [3] | Potency [4]

O=C(O)/C=C/c1ccccc1
inactive: Potency [1] | Potency [2] | Potency [3] | Potency [4]

CCOC(=O)CCc1ccccc1
inactive: Potency [1] | Potency [2] | Potency [3] | Potency [4]

O=C1OC(=O)c2cc([N+](=O)[O-])ccc21
inactive: Potency [1] | Potency [2] | Potency [3] | Potency [4]

CCOC(=O)CC(=O)c1cc(F)c(Cl)nc1Cl
inactive: Potency [1] | Potency [2] | Potency [3] | Potency [4]

CCCCCCCCCC[N+](C)(C)[O-]
inactive: Potency [1] | Potency [2] | Potency [3] | Potency [4]

CCCCCOC(=O)c1ccc(O)cc1
inactive: Potency [1] | Potency [2] | Potency [3] | Potency [4]

CCCCCCCCCCCCCCCC/C=C/C1CC(=O)OC1=O (centres undefined)
inactive: Potency [1] | Potency [2] | Potency [3] | Potency [4]

CCCCCCC(=O)OCC
inactive: Potency [1] | Potency [2] | Potency [3] | Potency [4]

Cc1ccc(C(N)=O)cc1N
inactive: Potency [1] | Potency [2] | Potency [3] | Potency [4]

OC1CCCCC1c1ccccc1 (centres undefined)
inactive: Potency [1] | Potency [2] | Potency [3] | Potency [4]

C[N+]1(C)CCCC(OC(=O)C(O)(c2ccccc2)c2ccccc2)C1 (centres undefined)
inactive: Potency [1] | Potency [2] | Potency [3] | Potency [4]

COC(=O)C1=C(C)NC(C)=C(C(=O)OC(C)(C)CN(C)CCC(c2ccccc2)c2ccccc2)C1c1cccc([N+](=O)[O-])c1 (centres undefined)
inactive: Potency [1] | Potency [2] | Potency [3] | Potency [4]

C=COCCOCCOCCOC=C
inactive: Potency [1] | Potency [2] | Potency [3] | Potency [4]

COc1ccc(C(=O)Nc2nc3ccccc3c(NCc3ccccc3)c2C#N)cc1
inactive: Potency [1] | Potency [2] | Potency [3] | Potency [4]

Cc1cccc(Cl)c1
inactive: Potency [1] | Potency [2] | Potency [3] | Potency [4]

Cc1c(Cl)cccc1Nc1ccccc1C(=O)O
inactive: Potency [1] | Potency [2] | Potency [3] | Potency [4]

O=C(Oc1ccccc1)c1cccc(C(=O)Oc2ccccc2)c1
inactive: Potency [1] | Potency [2] | Potency [3] | Potency [4]

CC(=O)CCc1ccc(O)cc1
inactive: Potency [1] | Potency [2] | Potency [3] | Potency [4]

N[C@H]1C(O)O[C@H](CO)[C@@H](O)[C@@H]1O (some centres undefined)
inactive: Potency [1] | Potency [2] | Potency [3] | Potency [4]

O=C(O)c1cc(=O)c2ccccc2o1
inactive: Potency [1] | Potency [2] | Potency [3] | Potency [4]

C=CCOc1c(Br)cc(Br)cc1Br
inactive: Potency [1] | Potency [2] | Potency [3] | Potency [4]

COC(=O)CCC(=O)O
inactive: Potency [1] | Potency [2] | Potency [3] | Potency [4]

CCOC(C)(C)C
inactive: Potency [1] | Potency [2] | Potency [3] | Potency [4]

Nc1ccc2c(S(=O)(=O)O)cccc2c1S(=O)(=O)O
inactive: Potency [1] | Potency [2] | Potency [3] | Potency [4]

O=S(=O)(O)CCN1CCN(CCO)CC1
inactive: Potency [1] | Potency [2] | Potency [3] | Potency [4]

COc1ccccc1NC(=O)c1cc2ccccc2cc1O
inactive: Potency [1] | Potency [2] | Potency [3] | Potency [4]

COc1cc(C(=O)OCCCN2CCCN(CCCOC(=O)c3cc(OC)c(OC)c(OC)c3)CC2)cc(OC)c1OC
inactive: Potency [1] | Potency [2] | Potency [3] | Potency [4]

C=CCOCC(O)CO (centres undefined)
inactive: Potency [1] | Potency [2] | Potency [3] | Potency [4]

CNCCS(=O)(=O)O
inactive: Potency [1] | Potency [2] | Potency [3] | Potency [4]

C/C=C/C=C/C=O
inactive: Potency [1] | Potency [2] | Potency [3] | Potency [4]

COc1cc(C(C)C)ccc1C
inactive: activity, negative = inhibition [1] 0.291% [at 23.6 µM] | activity change, negative = inhibition [2] 1.63% [at 23.6 µM] | activity change, negative = inhibition [3] 2.94% [at 23.8 µM] | activity change, negative = inhibition [4] -4.86% [at 23.6 µM]

Cc1cc(C)c(C=O)c(C)c1
inactive: Potency [1] | Potency [2] | Potency [3] | Potency [4]
